# Experimental data: ChEMBL document CHEMBL2218924, “A broad activity screen in support of a chemogenomic map for kinase signalling research and drug discovery” (Biochem J, 2013)
# Experiments:
# [1] = target: Vascular endothelial growth factor receptor 3 (Homo sapiens) (UniProt P35916); conditions: at 10 µM
# [2] = target: Macrophage colony-stimulating factor 1 receptor (Homo sapiens) (UniProt P07333); conditions: at 1 µM
# [3] = target: Macrophage colony-stimulating factor 1 receptor (Homo sapiens) (UniProt P07333); conditions: at 10 µM
# [4] = target: Tyrosine-protein kinase Fyn (Homo sapiens) (UniProt P06241); conditions: at 1 µM
# [5] = target: Tyrosine-protein kinase Fyn (Homo sapiens) (UniProt P06241); conditions: at 10 µM
# [6] = target: T1, Mitogen-activated protein kinase kinase kinase kinase 2 (Homo sapiens) (UniProt Q12851); conditions: at 1 µM
# T1 sequence (whole entry): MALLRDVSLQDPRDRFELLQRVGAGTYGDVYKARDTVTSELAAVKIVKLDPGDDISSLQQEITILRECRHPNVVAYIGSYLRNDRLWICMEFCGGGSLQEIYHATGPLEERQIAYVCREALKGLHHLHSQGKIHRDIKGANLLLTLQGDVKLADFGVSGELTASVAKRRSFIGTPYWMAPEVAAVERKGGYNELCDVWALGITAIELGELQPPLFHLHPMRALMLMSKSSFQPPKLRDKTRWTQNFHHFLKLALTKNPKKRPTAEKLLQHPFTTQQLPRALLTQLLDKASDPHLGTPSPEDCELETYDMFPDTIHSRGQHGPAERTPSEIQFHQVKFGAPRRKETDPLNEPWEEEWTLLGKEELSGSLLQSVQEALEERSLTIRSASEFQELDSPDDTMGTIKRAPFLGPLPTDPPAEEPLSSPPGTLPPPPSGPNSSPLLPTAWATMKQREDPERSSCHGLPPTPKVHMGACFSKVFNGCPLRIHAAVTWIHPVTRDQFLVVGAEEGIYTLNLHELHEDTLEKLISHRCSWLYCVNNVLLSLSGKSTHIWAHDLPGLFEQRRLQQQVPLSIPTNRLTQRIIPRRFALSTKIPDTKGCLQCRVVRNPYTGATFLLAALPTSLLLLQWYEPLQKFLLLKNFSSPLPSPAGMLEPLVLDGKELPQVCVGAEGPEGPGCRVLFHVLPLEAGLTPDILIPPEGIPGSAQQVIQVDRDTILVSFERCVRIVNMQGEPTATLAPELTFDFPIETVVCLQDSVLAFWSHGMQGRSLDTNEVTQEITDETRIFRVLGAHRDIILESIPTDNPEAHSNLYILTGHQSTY
# [7] = target: T1, Mitogen-activated protein kinase kinase kinase kinase 2 (Homo sapiens); conditions: at 10 µM
# [8] = target: G protein-coupled receptor kinase 5 (Homo sapiens) (UniProt P34947); conditions: at 10 µM
# [9] = target: Glycogen synthase kinase-3 alpha (Homo sapiens) (UniProt P49840); conditions: at 1 µM
# [10] = target: Glycogen synthase kinase-3 alpha (Homo sapiens) (UniProt P49840); conditions: at 10 µM
# [11] = target: Glycogen synthase kinase-3 beta (Homo sapiens) (UniProt P49841); conditions: at 1 µM
# [12] = target: Glycogen synthase kinase-3 beta (Homo sapiens) (UniProt P49841); conditions: at 10 µM
# [13] = target: Homeodomain-interacting protein kinase 1 (Homo sapiens) (UniProt Q86Z02); conditions: at 1 µM
# [14] = target: Homeodomain-interacting protein kinase 1 (Homo sapiens) (UniProt Q86Z02); conditions: at 10 µM
# [15] = target: Homeodomain-interacting protein kinase 2 (Homo sapiens) (UniProt Q9H2X6); conditions: at 1 µM
# [16] = target: Homeodomain-interacting protein kinase 2 (Homo sapiens) (UniProt Q9H2X6); conditions: at 10 µM
# [17] = target: T2, Rhodopsin kinase GRK7 (Homo sapiens) (UniProt Q8WTQ7); conditions: at 1 µM
# T2 sequence (whole entry): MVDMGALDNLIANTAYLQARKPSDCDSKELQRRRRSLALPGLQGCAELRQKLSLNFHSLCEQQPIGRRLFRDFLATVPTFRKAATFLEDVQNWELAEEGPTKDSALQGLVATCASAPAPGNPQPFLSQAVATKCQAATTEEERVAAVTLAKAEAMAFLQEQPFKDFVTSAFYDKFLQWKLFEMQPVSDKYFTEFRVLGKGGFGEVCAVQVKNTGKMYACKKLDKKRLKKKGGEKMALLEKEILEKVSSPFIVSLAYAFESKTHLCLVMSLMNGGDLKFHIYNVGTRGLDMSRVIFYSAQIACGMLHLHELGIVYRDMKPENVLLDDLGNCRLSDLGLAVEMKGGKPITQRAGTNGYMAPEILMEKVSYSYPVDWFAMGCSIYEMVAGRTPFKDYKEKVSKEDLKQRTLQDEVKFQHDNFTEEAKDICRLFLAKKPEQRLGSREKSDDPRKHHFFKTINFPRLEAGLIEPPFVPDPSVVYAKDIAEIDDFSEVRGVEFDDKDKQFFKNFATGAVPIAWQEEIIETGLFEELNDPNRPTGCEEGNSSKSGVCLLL
# [18] = target: T2, Rhodopsin kinase GRK7 (Homo sapiens); conditions: at 10 µM
# [19] = target: G protein-coupled receptor kinase 6 (Homo sapiens) (UniProt P43250); conditions: at 10 µM
# [20] = target: Homeodomain-interacting protein kinase 3 (Homo sapiens) (UniProt Q9H422); conditions: at 1 µM
# Chain of Homeodomain-interacting protein kinase 3 (Homo sapiens) (Q9H422 whole entry, looked up): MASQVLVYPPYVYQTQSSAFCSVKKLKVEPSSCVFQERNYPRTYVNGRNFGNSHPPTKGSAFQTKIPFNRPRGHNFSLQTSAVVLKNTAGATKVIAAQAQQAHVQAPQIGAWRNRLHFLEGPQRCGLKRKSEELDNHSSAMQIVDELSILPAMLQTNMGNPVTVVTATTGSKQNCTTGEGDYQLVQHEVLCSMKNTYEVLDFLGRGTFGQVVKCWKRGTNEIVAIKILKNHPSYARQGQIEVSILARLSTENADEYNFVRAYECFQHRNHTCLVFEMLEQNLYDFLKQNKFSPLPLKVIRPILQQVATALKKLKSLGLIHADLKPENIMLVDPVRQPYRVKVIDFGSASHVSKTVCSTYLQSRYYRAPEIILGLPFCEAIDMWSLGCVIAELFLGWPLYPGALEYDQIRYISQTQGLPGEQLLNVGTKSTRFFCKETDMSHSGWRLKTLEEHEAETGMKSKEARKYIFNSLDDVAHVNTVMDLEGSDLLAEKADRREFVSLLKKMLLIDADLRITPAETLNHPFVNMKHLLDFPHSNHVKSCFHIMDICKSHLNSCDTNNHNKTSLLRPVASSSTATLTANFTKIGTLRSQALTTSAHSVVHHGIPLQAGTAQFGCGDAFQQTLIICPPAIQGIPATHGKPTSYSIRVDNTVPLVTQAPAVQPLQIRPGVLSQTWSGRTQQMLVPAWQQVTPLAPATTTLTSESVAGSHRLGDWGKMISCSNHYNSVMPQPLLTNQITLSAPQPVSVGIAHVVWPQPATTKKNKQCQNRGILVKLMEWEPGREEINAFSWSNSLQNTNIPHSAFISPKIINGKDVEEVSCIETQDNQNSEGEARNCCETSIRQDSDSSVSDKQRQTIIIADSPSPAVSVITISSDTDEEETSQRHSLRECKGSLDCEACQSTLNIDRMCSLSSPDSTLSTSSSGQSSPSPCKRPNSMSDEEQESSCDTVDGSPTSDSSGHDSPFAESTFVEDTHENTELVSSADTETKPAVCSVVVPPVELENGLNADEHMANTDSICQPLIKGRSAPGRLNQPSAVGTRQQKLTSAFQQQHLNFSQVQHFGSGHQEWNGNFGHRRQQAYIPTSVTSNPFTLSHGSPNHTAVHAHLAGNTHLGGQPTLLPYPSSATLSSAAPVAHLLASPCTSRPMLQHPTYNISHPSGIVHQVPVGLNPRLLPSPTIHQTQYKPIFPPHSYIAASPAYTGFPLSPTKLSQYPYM
# Chain of Macrophage colony-stimulating factor 1 receptor (Homo sapiens) (P07333 whole entry): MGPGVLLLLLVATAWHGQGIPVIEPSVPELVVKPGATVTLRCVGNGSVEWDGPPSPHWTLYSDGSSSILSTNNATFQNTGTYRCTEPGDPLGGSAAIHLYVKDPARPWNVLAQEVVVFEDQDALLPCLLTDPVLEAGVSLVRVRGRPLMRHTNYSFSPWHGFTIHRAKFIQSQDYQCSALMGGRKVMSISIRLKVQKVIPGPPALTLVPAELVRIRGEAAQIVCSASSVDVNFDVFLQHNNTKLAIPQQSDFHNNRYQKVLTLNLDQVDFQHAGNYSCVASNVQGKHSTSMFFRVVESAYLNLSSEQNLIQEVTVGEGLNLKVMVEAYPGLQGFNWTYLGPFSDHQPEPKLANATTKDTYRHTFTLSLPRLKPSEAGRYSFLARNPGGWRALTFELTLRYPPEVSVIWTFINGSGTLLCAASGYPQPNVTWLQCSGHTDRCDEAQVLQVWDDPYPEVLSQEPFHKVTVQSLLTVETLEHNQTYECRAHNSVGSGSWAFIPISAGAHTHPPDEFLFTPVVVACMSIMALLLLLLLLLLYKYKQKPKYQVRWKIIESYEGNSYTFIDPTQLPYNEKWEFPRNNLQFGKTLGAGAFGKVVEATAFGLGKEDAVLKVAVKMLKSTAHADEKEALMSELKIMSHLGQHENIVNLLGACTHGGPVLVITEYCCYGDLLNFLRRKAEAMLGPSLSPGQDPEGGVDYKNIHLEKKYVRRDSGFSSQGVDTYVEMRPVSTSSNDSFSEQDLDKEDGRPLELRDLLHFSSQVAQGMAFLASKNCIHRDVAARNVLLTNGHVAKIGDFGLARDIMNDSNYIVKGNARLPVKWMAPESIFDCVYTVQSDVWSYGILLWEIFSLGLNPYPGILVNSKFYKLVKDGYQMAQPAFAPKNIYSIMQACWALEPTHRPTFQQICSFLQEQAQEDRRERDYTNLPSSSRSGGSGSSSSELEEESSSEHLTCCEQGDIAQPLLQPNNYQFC
# Chain of G protein-coupled receptor kinase 6 (Homo sapiens) (P43250 whole entry, looked up): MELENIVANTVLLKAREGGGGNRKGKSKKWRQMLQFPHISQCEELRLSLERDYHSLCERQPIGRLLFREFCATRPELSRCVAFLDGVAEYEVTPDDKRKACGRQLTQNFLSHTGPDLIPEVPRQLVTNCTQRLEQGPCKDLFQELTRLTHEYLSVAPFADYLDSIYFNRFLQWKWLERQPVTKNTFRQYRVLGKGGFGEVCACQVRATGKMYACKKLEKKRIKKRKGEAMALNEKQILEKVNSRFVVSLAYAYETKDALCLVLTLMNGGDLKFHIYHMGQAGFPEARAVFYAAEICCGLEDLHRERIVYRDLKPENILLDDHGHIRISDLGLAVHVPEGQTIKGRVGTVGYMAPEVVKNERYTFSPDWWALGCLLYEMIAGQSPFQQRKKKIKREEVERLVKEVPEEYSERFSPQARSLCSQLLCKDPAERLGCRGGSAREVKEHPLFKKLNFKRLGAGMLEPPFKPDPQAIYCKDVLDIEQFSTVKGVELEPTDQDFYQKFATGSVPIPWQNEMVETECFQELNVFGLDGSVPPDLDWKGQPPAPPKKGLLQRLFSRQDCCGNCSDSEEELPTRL
# Chain of Homeodomain-interacting protein kinase 1 (Homo sapiens) (Q86Z02 whole entry, looked up): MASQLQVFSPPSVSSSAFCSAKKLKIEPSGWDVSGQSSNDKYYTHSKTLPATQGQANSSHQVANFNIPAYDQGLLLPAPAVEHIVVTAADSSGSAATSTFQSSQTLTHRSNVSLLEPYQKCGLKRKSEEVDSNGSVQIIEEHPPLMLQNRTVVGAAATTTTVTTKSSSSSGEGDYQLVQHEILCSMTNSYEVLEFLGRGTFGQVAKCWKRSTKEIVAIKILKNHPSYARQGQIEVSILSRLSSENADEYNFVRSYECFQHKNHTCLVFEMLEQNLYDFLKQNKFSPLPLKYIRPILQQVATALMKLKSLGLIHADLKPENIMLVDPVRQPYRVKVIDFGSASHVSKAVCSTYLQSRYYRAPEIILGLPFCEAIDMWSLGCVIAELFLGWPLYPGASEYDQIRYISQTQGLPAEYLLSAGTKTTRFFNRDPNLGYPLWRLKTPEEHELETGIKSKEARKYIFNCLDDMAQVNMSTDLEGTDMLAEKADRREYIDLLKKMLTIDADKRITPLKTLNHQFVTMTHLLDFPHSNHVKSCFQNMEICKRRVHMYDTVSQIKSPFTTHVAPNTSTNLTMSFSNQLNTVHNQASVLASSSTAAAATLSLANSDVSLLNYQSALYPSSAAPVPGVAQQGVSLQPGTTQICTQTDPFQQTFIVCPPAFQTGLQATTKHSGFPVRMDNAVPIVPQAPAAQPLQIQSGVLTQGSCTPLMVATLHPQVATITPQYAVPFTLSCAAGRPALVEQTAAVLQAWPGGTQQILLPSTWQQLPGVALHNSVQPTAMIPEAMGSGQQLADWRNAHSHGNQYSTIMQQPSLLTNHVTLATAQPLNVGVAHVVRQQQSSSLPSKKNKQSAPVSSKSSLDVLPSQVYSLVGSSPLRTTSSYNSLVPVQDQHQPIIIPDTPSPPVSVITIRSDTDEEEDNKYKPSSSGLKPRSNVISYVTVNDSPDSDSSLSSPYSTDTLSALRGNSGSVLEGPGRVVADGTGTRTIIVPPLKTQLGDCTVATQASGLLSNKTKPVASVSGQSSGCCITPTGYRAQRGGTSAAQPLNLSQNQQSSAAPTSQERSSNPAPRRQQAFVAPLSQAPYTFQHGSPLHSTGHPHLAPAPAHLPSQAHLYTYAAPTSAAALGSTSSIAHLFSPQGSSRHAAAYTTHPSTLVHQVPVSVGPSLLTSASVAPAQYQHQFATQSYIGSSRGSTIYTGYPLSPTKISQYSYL
# Chain of G protein-coupled receptor kinase 5 (Homo sapiens) (P34947 whole entry, looked up): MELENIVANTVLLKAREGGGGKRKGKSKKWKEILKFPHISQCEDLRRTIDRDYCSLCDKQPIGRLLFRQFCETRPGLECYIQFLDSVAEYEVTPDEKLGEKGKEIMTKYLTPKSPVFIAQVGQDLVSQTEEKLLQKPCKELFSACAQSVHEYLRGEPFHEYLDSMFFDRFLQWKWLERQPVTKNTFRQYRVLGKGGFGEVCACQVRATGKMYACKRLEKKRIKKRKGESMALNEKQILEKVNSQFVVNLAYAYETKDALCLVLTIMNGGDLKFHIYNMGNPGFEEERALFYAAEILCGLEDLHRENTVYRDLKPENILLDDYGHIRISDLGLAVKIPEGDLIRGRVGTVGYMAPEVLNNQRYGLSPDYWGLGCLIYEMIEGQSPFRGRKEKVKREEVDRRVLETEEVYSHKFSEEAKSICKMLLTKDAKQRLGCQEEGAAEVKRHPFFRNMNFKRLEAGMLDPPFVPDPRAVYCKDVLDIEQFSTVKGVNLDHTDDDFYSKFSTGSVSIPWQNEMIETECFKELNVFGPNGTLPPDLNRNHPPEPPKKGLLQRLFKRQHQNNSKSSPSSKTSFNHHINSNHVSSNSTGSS
# Chain of Tyrosine-protein kinase Fyn (Homo sapiens) (P06241 2-537 limits assumed): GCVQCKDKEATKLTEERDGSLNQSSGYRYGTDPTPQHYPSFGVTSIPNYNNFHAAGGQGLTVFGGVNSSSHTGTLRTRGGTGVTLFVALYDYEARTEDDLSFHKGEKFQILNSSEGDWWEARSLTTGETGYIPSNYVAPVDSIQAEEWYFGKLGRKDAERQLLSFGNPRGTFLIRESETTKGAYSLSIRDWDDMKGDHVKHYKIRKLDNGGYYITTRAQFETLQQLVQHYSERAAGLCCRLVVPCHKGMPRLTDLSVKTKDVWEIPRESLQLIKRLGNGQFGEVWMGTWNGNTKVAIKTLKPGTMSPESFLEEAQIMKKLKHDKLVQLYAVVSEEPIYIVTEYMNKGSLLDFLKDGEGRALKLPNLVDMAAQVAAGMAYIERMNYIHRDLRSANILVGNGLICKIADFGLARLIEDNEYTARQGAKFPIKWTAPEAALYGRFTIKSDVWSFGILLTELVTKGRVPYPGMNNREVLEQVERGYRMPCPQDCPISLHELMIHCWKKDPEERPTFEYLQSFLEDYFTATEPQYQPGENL
SMILES,residual activity [1] [%],residual activity [2] [%],residual activity [3] [%],residual activity [4] [%],residual activity [5] [%],residual activity [6] [%],residual activity [7] [%],residual activity [8] [%],residual activity [9] [%],residual activity [10] [%],residual activity [11] [%],residual activity [12] [%],residual activity [13] [%],residual activity [14] [%],residual activity [15] [%],residual activity [16] [%],residual activity [17] [%],residual activity [18] [%],residual activity [19] [%],residual activity [20] [%]
O=C1NC(=O)C(c2cn(CCCO)c3ncccc23)=C1c1cnccn1,30,54,49,69,87,86,79,93,6,3,34,10,93,93,56,52,,,,
Cc1cc(C)c(/C=C2\C(=O)Nc3ccccc32)[nH]1,0,2,0,75,19,57,11,,106,124,,,,,80,39,74,60,,
O=C1NC(=O)C(c2c[nH]c3ccccc23)=C1c1c[nH]c2ccccc12,1,82,32,83,29,80,19,,19,4,31,6,,,76,15,78,20,68,
COc1ccc(-c2cnc3c(-c4ccsc4)cnn3c2)cc1,7,28,5,98,84,96,83,,,,87,88,,,93,95,,,88,
O=c1cc(N2CCNCC2)oc2c(-c3ccccc3)cccc12,90,61,78,88,88,90,83,104,,,78,84,101,96,97,90,95,84,84,90
CN(C)S(=O)(=O)c1ccc2c(c1)/C(=C/c1cc3c([nH]1)CCCC3)C(=O)N2,46,4,0,22,24,5,5,84,97,94,112,94,,,97,90,,78,,99
O=C(O)/C=C/c1cc(Br)c(Br)c(Br)c1Br,27,79,62,89,88,100,72,91,93,51,125,106,93,53,83,27,105,95,84,94
O=c1cc(N2CCOCC2)oc2c1ccc1ccccc12,92,111,102,83,102,91,86,96,,80,101,73,90,50,70,22,98,87,92,71
CCCC(=O)Oc1ccc2[nH]c(C(=O)c3cc4ccccc4[nH]3)cc2c1,68,78,83,78,89,86,70,95,,125,99,95,98,103,102,100,93,82,78,93
Nc1ncnc2[nH]nc(Nc3ccc(F)cc3)c12,41,69,27,54,17,98,49,97,98,90,100,93,108,96,100,92,110,,97,
O=C(CCCc1ccc(-c2ccccc2F)cc1)Nc1ccc(O)cc1,83,97,43,82,72,96,89,91,,84,102,79,108,104,111,105,104,86,90,103
O=C1Cc2c([nH]c3ccc(Br)cc23)-c2ccccc2N1,22,49,23,31,11,6,-1,96,,,8,7,,90,98,64,,,,
c1ccc(-c2cnc(Nc3ccc(OCCN4CCCC4)cc3)s2)cc1,1,1,1,55,13,100,39,105,109,133,,,,,67,19,105,,,78
COc1cc2nccc(Oc3ccc(NC(=S)NC(=O)c4ccccc4C)cc3)c2cc1OC,0,0,-1,-1,0,68,44,88,120,147,86,99,93,,100,91,88,84,79,88
Nc1n[nH]c2nc3ccccc3nc12,44,74,66,73,73,78,37,94,81,50,100,80,,87,98,59,,,85,
O=C1C(Cl)=C(N2C(=O)CCC2=O)C(=O)c2ccccc21,80,73,65,76,75,90,89,94,,,120,93,,89,102,92,99,90,91,93
Cn1c2ccccc2c2c3c(c4c5ccccc5n(CCC#N)c4c21)CNC3=O,3,14,5,47,58,2,1,75,20,19,15,26,,,20,11,16,34,,
CCN(CC)CCNC(=O)c1c(C)[nH]c(/C=C2\C(=O)Nc3ccc(Cl)cc32)c1C,1,0,0,6,1,5,0,33,,,,,32,4,6,1,57,9,17,9
N#Cc1c(NC(=O)c2cccc3ccccc23)sc2c1CCCC2,86,69,74,72,87,,90,98,84,80,,100,,,,,,,90,99
Cn1sc(=O)n(Cc2ccccc2)c1=O,79,91,80,99,96,88,81,85,,,,,,,94,94,89,77,80,
NC(=O)Nc1sc(-c2ccc(F)cc2)cc1C(N)=O,0,11,2,24,5,25,5,82,64,29,,,106,87,94,67,67,19,74,100
Nc1nc(Nc2ccc(S(N)(=O)=O)cc2)nn1C(=O)c1c(F)cccc1F,0,30,7,51,10,33,6,24,11,4,23,3,75,18,48,6,55,6,,
CCCCc1c(-c2ccc(OC)cc2)[nH]c2nccnc12,3,14,8,40,37,22,32,,46,41,52,71,,,,90,77,92,,106
O=C1Cc2c([nH]c3ccc([N+](=O)[O-])cc23)-c2ccccc2N1,32,33,26,20,0,2,5,,1,2,-1,3,109,100,,,,,,
COc1cc2nccc(Oc3ccc(NC(=O)Nc4cc(C)on4)c(Cl)c3)c2cc1OC,-1,0,0,5,1,47,17,104,107,123,,,96,106,,,105,,,
O=C1Nc2ccc(Cl)cc2/C1=C/c1cc(Cl)c(O)c(Cl)c1,1,7,1,67,25,46,14,,75,30,84,44,93,88,76,22,91,79,82,79
